Inconclusive results are not listed. Entries that show only a call come without a potency. The source made the active and inactive calls. Calls follow the shape of the dose curve; as a rule, active = well fitted cell-killing curve with a large enough effect in the repeat runs; inconclusive = weak or mixed curves, or effect the other way; inactive = flat fitted curve, though single readings scatter.
Assay: qHTS RealTime-Glo MT Cell Viability Assay in HEK293 cells - 32 hour (AID 1224868); also: nearly all actives have a fitted effect of over 50% in size
Conditions: RealTime-Glo luminescence; series mostly up to 76.8 µM
Method in brief: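 Viability tracked continuously by luminescence as live cells reduce a prosubstrate for NanoLuc; HEK293 cells preincubated 5 h, compound-treated at 37 C, and read at 0, 8, 16, 24, 32 and 40 h.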
Potency is read from the fitted curve at half-maximal effect.

Q: With `CCC(C)COC(C)=O` (stereo unspecified) as the compound, how does the Potency read?
A: inactive

Q: Which Potency does the source give for `COc1ccccc1Oc1c(NS(=O)(=O)c2ccc(C(C)(C)C)cc2)nc(-c2ncccn2)nc1OCCO` here?
A: inactive

Q: Which Potency does the source give for `C[C@@H]1CN(CCCn2c3ccccc3c3ccccc32)C[C@H](C)N1` here?
A: 26.8 µM (active)

Q: For `CC1CC(OC(=O)C(O)c2ccccc2)CC(C)(C)N1C` (stereo unspecified), which Potency is on record?
A: inactive

Q: With `O=C(O)c1cccc(-c2noc(-c3ccccc3F)n2)c1` as the compound, how does the Potency read?
A: inactive

Q: Which Potency does the source give for `CC1=C(CC=O)C(C)(C)CCC1` here?
A: inactive

Q: For `COC(=O)C1=C(C)NC(C)=C(C(=O)O[C@@H]2CCCN(Cc3ccccc3)C2)[C@@H]1c1cccc([N+](=O)[O-])c1`, which Potency is on record?
A: inactive

Q: For `CC[N+](CC)(CCNC(=O)C(=O)NCC[N+](CC)(CC)Cc1ccccc1Cl)Cc1ccccc1Cl`, which Potency is on record?
A: inactive

Q: For `CC(C)c1nc(CN(C)C(=O)N[C@H](C(=O)N[C@@H](Cc2ccccc2)C[C@H](O)[C@H](Cc2ccccc2)NC(=O)OCc2cncs2)C(C)C)cs1`, which Potency is on record?
A: 21.3 µM (active)

Q: With `CN1C(=O)OC(C)(C)C1=O` as the compound, how does the Potency read?
A: inactive

Q: Which Potency does the source give for `Cc1cccc(N(C)C(=S)Oc2ccc3c(c2)CCC3)c1` here?
A: inactive

Q: With `NC1[C@H]2CN(c3nc4c(cc3F)c(=O)c(C(=O)O)cn4-c3ccc(F)cc3F)C[C@@H]12` (stereo partly specified) as the compound, how does the Potency read?
A: inactive

Q: With `CCCCCCCCCCCCCCN(CCO)CCO` as the compound, how does the Potency read?
A: 21.9 µM (active)

Q: With `O=C(O)CCc1nc(-c2ccccc2)c(-c2ccccc2)o1` as the compound, how does the Potency read?
A: inactive

Q: For `CN1C(=O)N(c2ccccc2Br)Cc2cnc(Nc3ccc4c(c3)OCC(CO)O4)nc21` (stereo unspecified), which Potency is on record?
A: 6.16 µM (active)

Q: Which Potency does the source give for `CCOc1ccc(Cc2nccc3cc(OCC)c(OCC)cc23)cc1OCC` here?
A: 6.01 µM (active)

From PubChem BioAssay (Tox21)
